NadD block: NadD (S. aureus) enzyme inhibition. inhibition, % at 20 µM. hit rate 0.78% among 360,000. purified NadD enzyme, colorimetric absorbance read-out. AID 602399; in the data active means inhibition above about 26%
GRK2 inh: inhibitors of human GRK2 displacing RNA aptamer | P25098 | bead flow cytometry, FAM-aptamer displacement from GRK2 | inhibition of aptamer binding, % at 10 µM | hit rate 0.59% among 330,000;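 active means inhibition of aptamer binding above 40%, roughly 3 SD of noise, on plates passing a quality check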;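 further: median bead fluorescence of bound FAM aptamer so fluorescent compounds give negative values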
PP1 counter: blocks human PP1-alpha phosphatase, a PP5 counter-screen | P62136 | purified PP1alpha, OMFP fluorescence | inhibition, % at 6.7 µM | hit rate 0.9% among 320,000 | AID 2235;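 active means inhibition above the mean inhibition of all tested compounds plus 3 SD, computed separately for each screening campaign, cut at about 15% in these data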
Exocytosis inh: lytic granule exocytosis inhibition. TALL-104 LAMP-1 surface exposure, flow cytometry; cells stimulated with thapsigargin and PMA. inhibition, % at 10 µM. hit rate 0.66% among 360,000. AID 651702;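 active means inhibition above about 55%, limit read from the data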
Beta2AR agonist: activates human beta-2 adrenergic receptor causing internalization. response, % (test concentration not listed). hit rate 0.43% among 340,000. AID 504454. Am2.2-beta2AR cells, FAP receptor internalization, flow cytometry;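 active means response above a set limit, near 3 SD of response in nonfluorescent compounds, cut at about 42% in these data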
Target sequence (P07550 whole entry, looked up): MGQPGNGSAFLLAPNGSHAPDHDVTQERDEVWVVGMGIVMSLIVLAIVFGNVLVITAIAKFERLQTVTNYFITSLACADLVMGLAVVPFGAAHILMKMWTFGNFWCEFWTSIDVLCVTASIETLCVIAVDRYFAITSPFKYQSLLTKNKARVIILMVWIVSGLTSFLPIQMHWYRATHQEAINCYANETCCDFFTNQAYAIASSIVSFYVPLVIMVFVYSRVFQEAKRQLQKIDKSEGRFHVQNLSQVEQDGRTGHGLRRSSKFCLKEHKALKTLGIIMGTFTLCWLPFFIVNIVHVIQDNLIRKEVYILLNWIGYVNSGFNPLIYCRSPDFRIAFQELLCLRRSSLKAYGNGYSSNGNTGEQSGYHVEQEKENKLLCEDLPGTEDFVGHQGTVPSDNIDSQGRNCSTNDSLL
* hit, by the source's call; · = no result shown. Sampled rows, rich in hits. Any-hit rate of the full collection: about 2.9%.

SMILES	NadD block	GRK2 inh	PP1 counter	Exocytosis inh	Beta2AR agonist
Cc1cc(/C=N\NC(=O)CC(=O)NC2CCCCC2)c(C)n1-c1ccc(Cl)c(Cl)c1	9	0	6	0	56*
CN(C)CCCN(C(=O)c1ccc(S(=O)(=O)N2CCc3ccccc3C2)cc1)c1nc2ccc(F)cc2s1	8	0	12	55	49*
Cc1ccc(-c2cc(-c3ccc(F)cc3)nc(N)c2C#N)o1	13	2	1	-1	11
COCOCCn1cc(CN2CCS(=O)(=O)N(Cc3ccc(-c4ccc(OC)cc4)cc3)C(C(C)C)C2=O)nn1 (configuration not stated)	-8	·	·	2	·
COc1ccc(/C=C/C=C2\NC(=S)NC2=O)cc1	-1	9	2	58*	-6
CC(/C=C/c1ccc(N(C)C)cc1)=N\N=C1\NC(=O)CC(C(=O)Nc2ccccc2)S1 (configuration not stated)	49*	0	2	0	-3
CC(=O)Nc1ccc(S(=O)(=O)N(Cc2cccnc2)Cc2cc3ccc(C)cc3[nH]c2=O)cc1	-5	0	-3	0	8
Cc1cc(O)c2c(c1O)C(=O)[C@]13C(=C2O)C(=O)[C@@H]2[C@@H](O)[C@H]1[C@@H]1[C@H](O)[C@H]3C(=O)C3=C(O)c4c(O)cc(C)c(O)c4C(=O)[C@]312	32*	72*	·	7	-38
Cc1nnc(N/N=C/c2ccc(Br)cc2)n1N	0	1	-5	78*	-10
O=C(NC1CC1)C1Nc2ccc(OC(F)(F)F)cc2C2C=CCC12 (configuration not stated)	-8	2	-1	0	0
CCc1ccc([C@@H]2CC=C(C(=O)O)[C@H](c3cccc(Cl)c3)N2S(=O)(=O)c2ccc(C)cc2)cc1	9	3	16*	-4	-3
O=C(O)CCCN1C(=O)/C(=C/c2cn(-c3ccccc3)nc2-c2cccs2)SC1=S	34*	·	·	0	-1
CCOC(=O)/C=C/C(=O)OCC(=O)NCc1ccccc1	-2	3	0	-6	44*
COc1ccc(-c2cc(C(=O)NN)[nH]n2)cc1	3	0	1	-2	9
CCOc1ccc2c(c1)C(c1ccc(C)cc1)=NNC(c1ccc(OC)cc1)=N2	7	2	3	-4	1
COc1cc(/C=C2/CC/C(=C/c3ccc(O)c(OC)c3)C2=O)ccc1O	17	1	8	86*	-12
N#C/C(=C\c1ccc([N+](=O)[O-])o1)C(=O)Nc1ccc(F)cc1	13	5	3	86*	-60
CCc1nc(NC(=O)c2sc(C)nc2C)sc1C(=O)OC	-7	4	-1	-1	-3
CN(C)CCCN=Cc1c(O)n(Cc2ccc3c(c2)OCO3)c(=O)c2ccccc12	·	0	-8	·	·
CCCC1=C/C(=C/c2ccc(-c3ccccc3OC)o2)C(=O)O1	40*	2	0	1	7
Fc1ccc(-c2csc(Nc3ccccn3)n2)cc1	1	1	-2	-12	7
O=C(c1ccc2nccnc2c1)N1CCN(c2cccc(C(F)(F)F)c2)CC1	3	0	4	-1	17
COCCNC(=O)c1noc2c1CCc1cc(OC)ccc1-2	-5	0	-5	-3	-4
Fc1cccc(Cl)c1CSc1ccc2nnc(-c3ccccn3)n2n1	17	0	10	2	-10
COc1cc(C2C(C(=O)c3cc4ccccc4o3)=C(O)C(=O)N2c2cc(C)on2)cc(OC)c1OC (configuration not stated)	9	9	17*	1	6
SMILES	NadD block	GRK2 inh	PP1 counter	Exocytosis inh	Beta2AR agonist
CS(=O)(=O)c1sc(C#N)c2c1C(=O)CC(c1ccccc1)C2 (configuration not stated)	-4	0	5	42	106*
Cn1c(=O)c([N+](=O)[O-])c(Cl)c2ccccc21	-1	·	·	71*	89*
CCCCCCC[C@@H](C/C=C/CCC(=O)N(C)C/C(=C/Cl)C/C(=C\C(=O)N1CC(OC)=CC1=O)OC)OC	6	1	·	2	93*
CC(O)(c1cccnc1)c1nc(-c2ccc(F)c(Cl)c2)cs1 (configuration not stated)	1	·	·	-5	·
O=C(N=Nc1c(O)n(Cc2ccccc2)c2ccccc12)c1cc2ccccc2cc1O	40*	0	7	-2	6
CCOc1ccc(-n2c(SCC(=O)Nc3ccc(CC)cc3)nc3n[nH]c(C)c3c2=N)cc1	2	0	16*	-4	0
